Compound activity (PubChem BioAssay)
Shown are actives, neighbours in structure and some others; about 9.2% of the full set was active somewhere.
Rab9 promoter act: activators of Rab9 promoter; AID 485297; 320,000 compounds, 2.8% hits; Huh7 Rab9 promoter-luciferase reporter, luminescence, 24 h; Potency, µM (titrated, usually from 9.22 µM), usual class: activators; further: nearly all actives have a fitted effect of over 60% in size
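Stable Rab9-luc Huh7, 1500 cells/well, 2 h settle; cmpd in DMSO, 24 h, 37 °C/5% CO2; luciferase reagent 10 min RT; luminescence.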
SMN2 splice enh: SMN2 splice variant enhancement. HEK293 SMN2-luciferase splicing reporter, luminescence, 30-36 h. Potency, µM (series often up to 46.1 µM), usual class: activators. 210,000 compounds, 2.8% hits; further: nearly all actives have a fitted effect of over 55% in size
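HEK293 cells carry an SMN2 minigene-luciferase reporter in which exon 7 inclusion puts luciferase in frame. Cells were seeded at 2000 cells/well, attached for 10-12 hours, then exposed to compounds for 30-36 hours at 37C before ONE-Glo luminescence.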
ELG1 genotox: inducers of genotoxicity in HEK293T ELG1-luciferase cells. Potency, µM (series often up to 46 µM), hits mostly activators. HEK293T ELG1-luciferase reporter, luminescence, 16 h. 330,000 compounds, 1.3% hits; further: nearly all actives have a fitted effect of over 60% in size
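DMSO vehicle served as control against compound-treated ELG1-luciferase HEK293T cells; exposure lasted 16 hr at 37 °C and 5% CO2, followed by ONE-Glo luminescence detection after 30 min.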
FLuc counter: counter-screen for miR-21 project: firefly luciferase inhibitors or activators; P08659; 360,000 compounds, 6.9% hits; Potency, µM (series often up to 57.5 µM), usual class: inhibitors; purified FLuc, Km substrates, luminescence inhibition; further: nearly all actives have a fitted effect of over 55% in size
Target sequence (P08659 whole entry, looked up): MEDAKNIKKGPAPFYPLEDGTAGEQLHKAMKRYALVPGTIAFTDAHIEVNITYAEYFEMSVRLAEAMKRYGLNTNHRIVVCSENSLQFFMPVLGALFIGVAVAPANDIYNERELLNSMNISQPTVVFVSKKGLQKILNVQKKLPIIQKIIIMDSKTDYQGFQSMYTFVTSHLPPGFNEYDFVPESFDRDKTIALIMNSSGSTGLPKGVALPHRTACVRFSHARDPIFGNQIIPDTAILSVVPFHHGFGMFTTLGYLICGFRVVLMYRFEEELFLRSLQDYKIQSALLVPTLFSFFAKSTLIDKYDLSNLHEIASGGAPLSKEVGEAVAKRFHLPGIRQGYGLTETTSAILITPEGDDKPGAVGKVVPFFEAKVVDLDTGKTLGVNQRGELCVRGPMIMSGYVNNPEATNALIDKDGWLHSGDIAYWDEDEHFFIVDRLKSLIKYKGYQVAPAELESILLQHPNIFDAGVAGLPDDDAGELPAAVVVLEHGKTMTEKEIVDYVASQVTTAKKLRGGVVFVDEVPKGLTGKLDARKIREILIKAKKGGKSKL
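Biochemical qHTS of compounds, final roughly 60 µM downward over six points, against 10 nM purified firefly luciferase using Km concentrations of substrates (10 uM D-luciferin, 10 uM ATP) in Tris acetate pH 7.5 buffer; luminescence output.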
ELG1 DNA repair: inhibitors of ELG1-dependent DNA repair in HEK293T cells; HEK293T ELG1-luciferase reporter, luminescence, 16 h; DNA damage induced by 5-fluorouridine; Potency, µM (series often up to 46.1 µM), usual class: inhibitors; 330,000 compounds, 2.3% hits; further: nearly all actives have a fitted effect of over 55% in size
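DMSO vehicle served as the neutral condition. Each well held 2,000 cells given 5-fluorouridine plus compound; after 16 hr at 37 °C/5% CO2, ONE-Glo was added and luciferase measured 30 min later.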
NPC1 prom act: activates the NPC1 promoter | Huh7 NPC1 promoter luciferase reporter, 24 h | Potency, µM (series often up to 9.22 µM), actives largely listed as activators | 320,000 compounds, 2.4% hits | AID 485313; further: nearly all actives have a fitted effect of over 60% in size
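Huh7 cells stably carrying NPC1 promoter–luciferase, plated in Opti-MEM with 10% FBS for 2 h, were exposed to compound in DMSO for 24 h at 37 °C; luciferase reagent was added for 10 min and luminescence read.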
A number is an active result; - = inactive; ? = inconclusive; . = not tested or not shown; [ ] = remark or other dose. The call rests on the fitted dose curve; in most records, active means well fitted curve in the direction sought with a large enough effect; inconclusive means small, poorly fitted or top-dose-only effect, or another doubt; inactive means no such curve, though single readings can be large; an effect the other way counts as inactive or inconclusive.

SMILES	Rab9 promoter act	SMN2 splice enh	ELG1 genotox	FLuc counter	ELG1 DNA repair	NPC1 prom act
CS(=O)(=O)c1ncc(CO)n1Cc1ccccc1	-	-	-	-	-	-
Cc1cc(Cl)ccc1OCCCC(=O)NNC(=O)c1ccccc1O	-	.	-	-	?	-
COc1cc2cc(CN(Cc3cccs3)C(=S)Nc3ccc(C)cc3)c(=O)[nH]c2cc1OC	-	?	-	-	5.2µM	-
CC(C)CC(=O)Nc1cccc(C(=O)Nc2ccccc2C(=O)O)c1	-	-	-	15.1µM	-	-
Cc1ccc(C)c(NC(=O)C(c2ccccc2)N2CCOCC2)c1 (stereo not given)	-	.	-	-	-	-
Cc1ccc(NC(=O)c2ccc(NC(=O)C3CCCCC3C(=O)O)cc2)cc1 (stereo not given)	-	.	-	17µM	?	-
O=C1CC(O)(C(F)F)Oc2ccc3ccccc3c21 (stereo not given)	-	-	-	-	16µM	-
COc1cccc(NC(=O)c2ccc3c(c2)CCCC3)c1	1.4µM	.	2.6µM	1.2µM	?	1.4µM
O=C(c1ccccc1-c1nc(-c2ccccc2Cl)no1)N1CCOCC1	-	.	-	-	-	-
CN(C)CCCNC(=O)/C(=N\O)c1ccccc1	-	-	-	-	-	-
COC(=O)Cc1c(C)nc2nc(-c3ccc(OC)cc3)[nH]n2c1=O	-	-	?	15µM	-	-
N#C/C(=C\C=C\c1ccccc1)C(=O)Nc1ccccc1	-	-	-	-	-	-
CCCCOc1ccc(-c2csc(N)n2)cc1[N+](=O)[O-]	2.82µM	12.6µM	?	3.79µM	?	2.51µM
CCn1c(=O)c2sccc2n2c(CCCC(=O)N3CCN(c4cccc(Cl)c4)CC3)nnc12	.	.	.	-	.	.
Fc1ccc(/C=C\c2nccc3c2[nH]c2ccccc23)cc1	-	-	-	5.4µM	-	-
CC(=O)Nc1ccc(C(=O)NCC(=O)OCc2ccccc2F)cc1	-	-	-	?	-	-
Cc1ccc(S(=O)(=O)N2CCN(CC(=O)Nc3ccc(N4CCOCC4)cc3)CC2)cc1C	-	-	-	-	-	-
NC(C(=O)O)C(O)C(=O)O (stereo not given)	.	-	.	.	.	.
Cc1cccc(C(=O)Oc2ccc(/C=N/NC(=O)c3ccc(O)cc3)cc2)c1	-	.	-	?	-	-
COc1ccc(/C=C/C(=O)Nc2cc(S(=O)(=O)N3CCOCC3)ccc2N2CCCC2)cc1OC	-	-	-	-	-	-
O=C(/C=C/c1ccccc1)/C=C/c1ccccc1	-	-	-	3.4µM	?	-
O=C(c1ccccc1NS(=O)(=O)c1cccc2cccnc12)N1CCOCC1	-	-	-	-	-	-
O=[N+]([O-])c1cc(Cl)ccc1NCCNS(=O)(=O)c1ccccc1	-	-	-	27µM	-	-
COCC(C)n1c(C)cc(C(=O)CSc2nnnn2-c2ccc(O)cc2)c1C (stereo not given)	-	-	-	21µM	-	-
CCNC(=S)Nc1cccc(F)c1C	-	-	-	-	-	-
SMILES	Rab9 promoter act	SMN2 splice enh	ELG1 genotox	FLuc counter	ELG1 DNA repair	NPC1 prom act
Cc1ccc(-c2cn3nc(N4CCCC(C(=O)NCc5ccccc5F)C4)sc3n2)cc1 (stereo not given)	.	.	.	6.01µM	.	.
Cc1ccccc1Cn1nnc(-c2ccc3c(c2)OCO3)n1	?	4µM	-	15µM	?	-
CCn1c(=O)c2sccc2n2c(CCC(=O)Nc3ccc(C(C)C)cc3)nnc12	.	-	.	-	.	.
COc1ccc(N2CCN(C(=O)Cn3nnc(-c4cccs4)n3)CC2)cc1	-	-	-	-[2.3 µM]	-	-
COc1ccc(N2C(S)=C(C#N)C(=O)NC23CCCCC3)cc1	-	.	-	27µM	-	-
Cc1cc(NCc2ccccn2)n2ncc(-c3ccc(Cl)cc3)c2n1	?	.	-	11µM	?	?
N#CCCn1cc(/C=C2\NC(=S)N(c3ccccc3)C2=O)c(-c2ccc(-c3ccccc3)cc2)n1	-	-	?	-	-	-
Nc1c2c(nc3ccc(Br)cc13)N(C1CCCCC1)CC2	-	-	-	?	-	-
CCOC(=O)c1cc(-c2nnc(-c3ccc(Cl)cc3)o2)c(C)nc1C	-	-	-	-	-	-
O=C(CSc1ccccc1)Nc1nccs1	?	-	-	-	?	-
O=C(O)c1ccccc1-c1ccccc1C(=O)Nc1ccc(F)cc1	-	.	-	-	-	-
Cc1ccc(SCC(=O)Nc2nccs2)cc1	?	-	?	?	?	?
CCN(CC)C(=O)c1ccc2c(c1[N+](=O)[O-])C(=O)c1ccccc1C2=O	2.2µM	13µM	?	-	?	2.8µM
CN(C)C=NC(=O)c1cc(C(=O)c2ccc(C(C)(C)C)cc2)c[nH]1	1.1µM	3.2µM	2.9µM	9.5µM	?	1.1µM
CC(=O)c1ccc(NC(=O)c2cn(-c3ccccc3)nc2-c2ccncc2)cc1	-	-	-	-	-	-
CC#CCOC(=O)C1=CCCN(C)C1	.	-	.	.	.	.
O=C(O)c1cc(-c2ccc(Cl)s2)nc2ccccc12	-	?	-	15.1µM	?	-
Cc1ccc(NC(=O)C(=O)NCC(c2cccnc2)N2CCc3ccccc32)cc1Cl (stereo not given)	.	.	.	-	.	.
Cc1cc(C)c(OCC(=O)Nc2ccccc2N2CCOCC2)c(C)c1	-	-	-	-	0.82µM	-
O=C(NC(=S)Nc1ccc2c(c1)OCO2)c1ccc(Cl)cc1	2.2µM	13µM	?	?	?	4µM
CCN1CCN(c2csc3ccc(Br)cc3c2=O)CC1	.	.	.	13.5µM	.	.
CC(C)NC(=O)N(C)C[C@H]1Oc2c(NC(=O)c3ccc(-c4nccs4)cc3)cccc2C(=O)N([C@@H](C)CO)C[C@H]1C	.	.	-	.	-	.
Clc1ccc(SCc2cn3ccsc3n2)cc1	4µM	-	?	11µM	?	2.8µM
COCc1cc(=O)n2[nH]c(-c3ccco3)cc2n1	-	.	-	-	-	-
O=C(NCCc1ccc(Cl)cc1)C1CCCN(S(=O)(=O)N2CCCCCC2)C1 (stereo not given)	-	.	-[9.26 µM]	-	-	-
COc1ccc(Cl)cc1NC(=S)NNC(=O)c1cccnc1	-	.	-	?	-	-
COc1cccc(-c2cc(C(=O)Nc3ccncc3)c3ccccc3n2)c1	-	.	-	16.9µM	-	-
CCOc1ccc(C(=O)C2CCN(CC(=O)Nc3ccccc3N3CCOCC3)CC2)cc1	-	-	-	-	21µM	-
